Source: PubChem BioAssay (The Scripps Research Institute Molecular Screening Center)
ssDAF-12 act: activates DAF-12 receptor from parasite S. stercoralis; HEK293 ssDAF-12/GRIP1 lit1-tk-luc reporter, luminescence; % of 3 µM dafachronic acid response; activation, % at 6.8 µM; 370,000 compounds, 1% hits;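 active = activation above the mean over all tested compounds plus 3 SD, cut at about 0.9% in these data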;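 also: 0% = DMSO-only wells and 100% = 3 µM delta7-dafachronic acid wells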
hgDAF12 agonist: activates the H. glycines DAF-12 receptor ligand-binding domain; HEK293 GAL4-hgDAF12 UAS-luciferase reporter, agonist luminescence; normalized to butyrate control; activation, % at 6.8 µM; AID 687014; 370,000 compounds, 1.8% hits;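 active = activation above a cutoff set at the mean of all screened compounds plus 3 SD, cut at about 10% in these data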;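 also: 0% = DMSO wells and 100% = sodium butyrate wells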
hcDAF12 agonist: activates DAF-12 receptor from parasite H. contortus. HEK293 hcDAF-12 lit1-tk-luc reporter, luminescence; 0% DMSO, 100% Δ7-dafachronic acid. activation, % at 6.8 µM. 370,000 compounds, 1.4% hits. AID 652067;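 active = activation above the mean of all tested compounds plus 3 SD, cut at about 5.5% in these data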;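 also: 100% = response to 3 µM Δ7-dafachronic acid high control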
DAX1 inh-1: inhibitors of human orphan nuclear receptor DAX1 (NR0B1); HEK293 Gal4-DAX1 luciferase reporter, luminescence; inhibition, % at 6.75 µM; AID 504766; P51843; 340,000 compounds, 0.99% hits;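 active = inhibition above the mean over all tested compounds plus 3 SD, cut at about 4.2% in these data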;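 also: 0% = DAX1-transfected cells with DMSO and 100% = empty-vector control cells with DMSO; inhibition shows as a rise in luminescence from relieved DAX1 repression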
Target sequence (P51843 207-470 limits assumed): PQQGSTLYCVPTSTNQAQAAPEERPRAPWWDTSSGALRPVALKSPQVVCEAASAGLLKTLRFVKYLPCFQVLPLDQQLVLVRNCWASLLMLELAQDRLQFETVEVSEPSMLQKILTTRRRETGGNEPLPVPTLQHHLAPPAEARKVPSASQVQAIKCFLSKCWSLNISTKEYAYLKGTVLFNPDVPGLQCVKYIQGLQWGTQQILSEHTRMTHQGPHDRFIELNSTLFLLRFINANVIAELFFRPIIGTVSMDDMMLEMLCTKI
DAX1 inh-2: blocks DAX1 repression of SF-1 activated StAR promoter; AID 652010; HEK293T StAR-luciferase reporter, SF-1/DAX-1 repression relief; inhibition, % at 6.8 µM; 370,000 compounds, 1.1% hits;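 active = inhibition above the mean over all tested compounds plus 3 SD, cut at about 3.6% in these data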;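 also: 0% = DAX-1 cells with DMSO and 100% = cells lacking DAX-1 with DMSO; higher inhibition means more luminescence from relief of DAX-1 repression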
Numbers without * were called inactive. The list is not random: actives were taken first. Their share in the collection is about 4.1%.

CCOc1ccc(-n2c(=O)c3ccccc3c3ccccc3c2=O)cc1 was read as ssDAF-12 act -1, hgDAF12 agonist 0, hcDAF12 agonist 0, DAX1 inh-1 4.9* and DAX1 inh-2 0.
`Cc1nnc2n(c1=O)N=C(c1ccc(Cl)cc1)CS2` gave ssDAF-12 act 0, hgDAF12 agonist 8, hcDAF12 agonist 6.0*, DAX1 inh-1 -1 and DAX1 inh-2 2.
Screening S=c1[nH]nc(-c2cc3c(s2)-c2ccccc2CC3)o1 returned ssDAF-12 act 0, hgDAF12 agonist 6, hcDAF12 agonist 4, DAX1 inh-1 2 and DAX1 inh-2 0.
C[C@@H](C(=O)NCC1CCCO1)N1C(=O)N2CCc3c([nH]c4ccccc34)[C@@]2(C)C1=O (stereo not given in full) was read as ssDAF-12 act -1, hgDAF12 agonist -2, hcDAF12 agonist 1, DAX1 inh-1 3 and DAX1 inh-2 0.
`COc1ccc(C2Nc3cccc4cccc(c34)N2)cc1Br` gave ssDAF-12 act 1.1*, hgDAF12 agonist 2, hcDAF12 agonist 5, DAX1 inh-1 -1 and DAX1 inh-2 0.
Screening COc1cc2c(c(OC)c1)[C@H](/C=C/c1ccccc1)[C@@H]([C@H](O)CO)OC2 returned ssDAF-12 act -1, hgDAF12 agonist -1, hcDAF12 agonist -2 and DAX1 inh-2 1.
Screening CC(C)CC(=O)Nc1ccc([N+](=O)[O-])cc1Cl returned ssDAF-12 act -1, hgDAF12 agonist 1, hcDAF12 agonist -1, DAX1 inh-1 4.3* and DAX1 inh-2 1.
`COc1cc(O)c(C(CC(=O)N2CC(C)OC(C)C2)c2ccc3c(c2)OCO3)c(OC)c1` (stereo not given) gave ssDAF-12 act -1, hgDAF12 agonist -2 and hcDAF12 agonist -2.
CC(=O)c1sc(Nc2ccccc2)nc1C was read as ssDAF-12 act -1, hgDAF12 agonist 4, hcDAF12 agonist 2 and DAX1 inh-2 0.
`COc1ccc(C)cc1NC(=O)C1COc2ccccc2O1` (stereo not given) gave ssDAF-12 act -1, hgDAF12 agonist 2, hcDAF12 agonist 3, DAX1 inh-1 -1 and DAX1 inh-2 4.2*.
`N#Cc1cc2cc3c(cc2nc1N1CCCCC1)OCCO3` gave ssDAF-12 act 0, hgDAF12 agonist -5, hcDAF12 agonist 6.2*, DAX1 inh-1 2 and DAX1 inh-2 -1.
`O=C(/C=C/c1ccco1)N1CCCC(c2ccccc2)C1` (stereo not given) gave ssDAF-12 act -2, hgDAF12 agonist 1, hcDAF12 agonist -1, DAX1 inh-1 0 and DAX1 inh-2 0.
Screening CCOC(=O)CCC(=O)N1CCOCCN(C(=O)CCC(=O)OCC)CCOCC1 returned ssDAF-12 act -2, hgDAF12 agonist 1, hcDAF12 agonist 0, DAX1 inh-1 1 and DAX1 inh-2 0.
Screening O=C(N/N=C/c1ccncc1)c1ccc2c(c1)OCO2 returned ssDAF-12 act -1, hgDAF12 agonist 11*, hcDAF12 agonist 0, DAX1 inh-1 0 and DAX1 inh-2 1.
CCCCC(C(=O)O)C(C)CC(=O)Nc1nncs1 (stereo not given) was read as ssDAF-12 act -1, hgDAF12 agonist 5, hcDAF12 agonist 1, DAX1 inh-1 4.7* and DAX1 inh-2 0.
CCOc1[nH]n(-c2ccccc2)c(=O)c1C=Nc1ccccc1 was read as ssDAF-12 act -1, hgDAF12 agonist 3, hcDAF12 agonist -2, DAX1 inh-1 1 and DAX1 inh-2 -1.
`CCOc1ccc(Nc2ccc(N3C(=O)CCC3=O)cc2[N+](=O)[O-])cc1` gave ssDAF-12 act -1, hgDAF12 agonist 2, hcDAF12 agonist 6.2*, DAX1 inh-1 2 and DAX1 inh-2 0.
`C[C@H]1/C=C/CC(=O)N[C@@H](c2ccc3ccccc3c2)[C@@H](C)/C=C/CC(=O)N[C@H]1c1ccc2ccccc2c1` gave ssDAF-12 act 0, hgDAF12 agonist 1, hcDAF12 agonist -3 and DAX1 inh-2 -1.
Cc1ccc(C(=O)N2CCC[C@@H]2C(=O)N2CCC[C@@H]2C(=O)NCc2ccccc2)cc1C was read as ssDAF-12 act -1, hgDAF12 agonist 0, hcDAF12 agonist 0 and DAX1 inh-2 0.
Screening O=c1c(-c2cccc([N+](=O)[O-])c2)[n+]([O-])c2ccccc2n1O returned ssDAF-12 act -1, hgDAF12 agonist 2, hcDAF12 agonist 1, DAX1 inh-1 6.5* and DAX1 inh-2 0.
Cc1ccc2c(c1)N(CC(=O)NCCc1c[nH]c3ccccc13)C(=O)CO2 was read as ssDAF-12 act 0.9*, hgDAF12 agonist 1, hcDAF12 agonist 2, DAX1 inh-1 1 and DAX1 inh-2 -1.
Screening Cc1ccccc1NC(=O)[C@@H]1CC(=O)O[C@@H]1c1ccccc1 returned ssDAF-12 act -1, hgDAF12 agonist 5, hcDAF12 agonist -1 and DAX1 inh-2 -1.
CCSc1nnc(NC(=O)c2ccc3ccccc3n2)s1 was read as ssDAF-12 act 1.0*, hgDAF12 agonist 4, hcDAF12 agonist 6.3*, DAX1 inh-1 1 and DAX1 inh-2 1.
CN(C)c1ccc(CNn2cnnc2SCc2ccc(F)cc2)cc1 was read as ssDAF-12 act -2, hgDAF12 agonist -4, hcDAF12 agonist -2, DAX1 inh-1 -1 and DAX1 inh-2 -1.
For Cc1ccc(/C=N/c2sc3c(c2C#N)CCC3)s1 the results were ssDAF-12 act -1, hgDAF12 agonist -1, hcDAF12 agonist 1, DAX1 inh-1 2 and DAX1 inh-2 1.
COc1ccc(-c2oc3cc(OC(C)=O)cc(OC(C)=O)c3c(=O)c2OC)cc1 was read as ssDAF-12 act -1, hgDAF12 agonist 1, hcDAF12 agonist 1, DAX1 inh-1 3 and DAX1 inh-2 0.
For COC(=O)c1sc(=S)n(Cc2ccccc2)c1C the results were ssDAF-12 act -1, hgDAF12 agonist 1, hcDAF12 agonist -1, DAX1 inh-1 12* and DAX1 inh-2 0.
Screening Cc1cc(C(=O)N(C2CCCCC2)C2CCCCC2)no1 returned ssDAF-12 act -2, hgDAF12 agonist -2, hcDAF12 agonist -1, DAX1 inh-1 0 and DAX1 inh-2 -1.
For CC(C)C(=O)Nc1ccc(NC(=O)c2cccnc2)cn1 the results were ssDAF-12 act -1, hgDAF12 agonist 1, hcDAF12 agonist -1, DAX1 inh-1 0 and DAX1 inh-2 0.
`O=C(NNc1nc2ccccc2s1)Nc1ccc(F)cc1` gave ssDAF-12 act 0, hgDAF12 agonist 10, hcDAF12 agonist 5, DAX1 inh-1 6.0* and DAX1 inh-2 1.
For CC[C@H]1OC(=O)[C@H](C)[C@@H](O[C@H]2C[C@@](C)(OC)[C@@H](O)[C@H](C)O2)C(C)[C@@H](O[C@@H]2O[C@H](C)C[C@H](N(C)C)[C@H]2O)[C@](C)(O)C[C@@H](C)CN(C)[C@H](C)[C@@H](O)[C@]1(C)O (stereo not given in full) the results were ssDAF-12 act -1, hgDAF12 agonist -2, hcDAF12 agonist 1 and DAX1 inh-2 0.
